# From a collection of fitness landscapes (doi:10.1016/j.celrep.2020.107928)
# Whole data set: some 81,000 sequences, median “one-hybrid fitness for binding parS DNA” near -0.17, cut for the highest 2% near 0.51. Shown is part of a subset that was picked to be rich in the highest values.
# B1: Caulobacter ParB omega fusion; a variant is named by its letters at X, in order, B8GW30 (parent)
# chain: MESVVVGEPGMSEGRRGLGRGLSALLGEVDAAPAQAPGEQLGGSREAPIEILQRNPDQPRRTFREEDLEDLSNSIREKGVLQPILVRPSPDTAGEYQIVAGERAWRAAQRAGLKTVPIMVRELDDLAVLEIGIIENVQRADLNVLEEALSYKVLMEKFERTQENIAQTIGKSXSHVANXMRLLXLPDEVQSYLVSGELTAXHARAIAAAADPVALAKQIIEGGLSVRETEALARKAPNLSAGKSKGGRPPRVKDTDTQALESDLSSVLGLDVSIDHRGSTGTLTITYATLEQLDDLCNRLTRGI
# Variants of: B1
# Assay: one-hybrid fitness for binding parS DNA (scaled: cognate 1, non-cognate 0); higher = stronger binding
# Conditions: with parS DNA site
# Summary of the method: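 The reporter was HIS3, with the binding site 19 bp from the promoter, in E. coli USO used for bacterial one-hybrid selection of Caulobacter ParB libraries with four specificity codons randomised. Growth was on M9 lacking histidine, with 0.1 mM IPTG and 5 mM 3-AT, for 48 hours at 37°C. Illumina sequencing covered plasmids before and after selection; three replicate libraries were pooled and variants with under 10 reads dropped. A fitness score is the log change in variant-to-wild-type read ratio, rescaled to the cognate and non-cognate references.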
row,Variant,one-hybrid fitness for binding parS DNA
1,RNKH,0.219
2,RNKY,0.543
3,RNVP,≤ 0.2
4,QADL,≤ 0.2
5,QIAH,≤ 0.2
6,YERV,≤ 0.2
7,YMQL,≤ 0.2
8,NLRR,≤ 0.2
9,QKLQ,≤ 0.2
10,RIFK,0.283
11,RIFY,0.462
12,RIAH,0.279
13,RIAG,0.997
14,RIAP,≤ 0.2
15,RIFG,0.978
16,YDMG,≤ 0.2
17,WYYF,≤ 0.2
18,GTPA,≤ 0.2
19,PTAE,≤ 0.2
20,RYPN,≤ 0.2
21,RYIN,0.269
22,RYPG,0.545
23,RYIK,≤ 0.2
24,RYPH,≤ 0.2
25,RYIG,0.793
26,PRFW,≤ 0.2

row,Variant,one-hybrid fitness for binding parS DNA
1,CGQS,≤ 0.2
2,HFIF,≤ 0.2
3,GKTS,≤ 0.2
4,RLRH,0.223
5,RLSN,0.455
6,RLSD,≤ 0.2
7,RLHS,0.96
8,RLSS,0.991
9,RLHP,≤ 0.2
10,RLRS,0.875
11,RLHH,0.204
12,RLND,≤ 0.2
13,RLNH,0.252
14,RLNS,0.932
15,RLRP,≤ 0.2
16,QPVT,≤ 0.2
17,TWLF,≤ 0.2
18,MFNG,≤ 0.2
19,MAAA,≤ 0.2
20,NWPE,≤ 0.2
21,TFVS,≤ 0.2
22,VVQN,≤ 0.2
23,YPYG,≤ 0.2
24,IVTG,≤ 0.2
25,LDGI,≤ 0.2
26,ACHY,≤ 0.2

row,Variant,one-hybrid fitness for binding parS DNA
1,RLWD,≤ 0.2
2,RLYD,≤ 0.2
3,RLGP,≤ 0.2
4,RLLN,0.44
5,RLYS,1.04
6,RLGD,≤ 0.2
7,RLLH,0.248
8,RLWN,0.443
9,RLGS,0.981
10,RLYN,0.487
11,RLLS,1.05
12,RLWS,1.03
13,YVWS,≤ 0.2
14,YNKG,≤ 0.2
15,RRYE,≤ 0.2
16,YFLW,≤ 0.2
17,GWSG,≤ 0.2
18,SAAF,≤ 0.2
19,VKNG,≤ 0.2
20,AELV,≤ 0.2
21,GLPW,≤ 0.2
22,PMAN,≤ 0.2
23,YMPP,≤ 0.2
24,KVPK,≤ 0.2
25,RLDS,1.01
26,RLDN,0.416

row,Variant,one-hybrid fitness for binding parS DNA
1,RLDH,≤ 0.2
2,QGEI,≤ 0.2
3,TFSF,≤ 0.2
4,YFFS,≤ 0.2
5,RGCT,0.51
6,RGCS,0.595
7,RGWN,≤ 0.2
8,RGWD,≤ 0.2
9,RGWS,0.573
10,RGCD,≤ 0.2
11,RGGP,≤ 0.2
12,RGCQ,≤ 0.2
13,RGGN,≤ 0.2
14,RGGS,0.733
15,RGCN,≤ 0.2
16,SEDR,≤ 0.2
17,YADT,≤ 0.2
18,KCCV,≤ 0.2
19,VDHL,≤ 0.2
20,DLCC,≤ 0.2
21,SLAM,≤ 0.2
22,NYMG,≤ 0.2
23,RGIS,0.524
24,RGSS,0.849
25,RGSN,0.218
26,RGIN,≤ 0.2

row,Variant,one-hybrid fitness for binding parS DNA
1,RGHT,0.519
2,RGIH,≤ 0.2
3,RGHF,≤ 0.2
4,RGSD,≤ 0.2
5,RGQT,0.58
6,TPNI,≤ 0.2
7,SATH,≤ 0.2
8,HPWF,≤ 0.2
9,TRNA,≤ 0.2
10,QQAP,≤ 0.2
11,AFMD,≤ 0.2
12,PRPT,≤ 0.2
13,LTYS,≤ 0.2
14,WIST,≤ 0.2
15,RGPT,≤ 0.2
16,RGNF,≤ 0.2
17,RGDT,0.371
18,RGQN,0.249
19,RGRT,0.676
20,RGYT,0.475
21,RGNT,0.609
22,RGQD,≤ 0.2
23,RGSY,0.226
24,RGQS,0.803
25,RGST,0.601
26,LTFV,≤ 0.2

row,Variant,one-hybrid fitness for binding parS DNA
1,QTHV,≤ 0.2
2,HQLT,≤ 0.2
3,QKHC,≤ 0.2
4,SLYD,≤ 0.2
5,GLTA,≤ 0.2
6,CINY,≤ 0.2
7,YKSG,≤ 0.2
8,PKIS,≤ 0.2
9,EFPF,≤ 0.2
10,DVWS,≤ 0.2
11,NFYC,≤ 0.2
12,DMTG,≤ 0.2
13,RGHH,≤ 0.2
14,RGHD,≤ 0.2
15,RGYS,0.586
16,RGFT,0.455
17,RGAP,≤ 0.2
18,RGRD,≤ 0.2
19,RGRS,0.932
20,RGPS,0.336
21,RGHS,0.73
22,RGAT,0.524
23,RGYD,≤ 0.2
24,RGRP,≤ 0.2
